Screening results as filed in PubChem.
Most compounds without a hit are left out; they make up all but 4.6% or so of the library.
D1 potentiator: enhances dopamine response at the human D1 receptor. HEK293 TREx D1 cells, calcium flux, dopamine EC20 potentiation. potentiation, % at 10 µM. 360,000 compounds, 0.036% hits; in the data active means potentiation above about 30%
Target sequence (P21728 whole entry, looked up): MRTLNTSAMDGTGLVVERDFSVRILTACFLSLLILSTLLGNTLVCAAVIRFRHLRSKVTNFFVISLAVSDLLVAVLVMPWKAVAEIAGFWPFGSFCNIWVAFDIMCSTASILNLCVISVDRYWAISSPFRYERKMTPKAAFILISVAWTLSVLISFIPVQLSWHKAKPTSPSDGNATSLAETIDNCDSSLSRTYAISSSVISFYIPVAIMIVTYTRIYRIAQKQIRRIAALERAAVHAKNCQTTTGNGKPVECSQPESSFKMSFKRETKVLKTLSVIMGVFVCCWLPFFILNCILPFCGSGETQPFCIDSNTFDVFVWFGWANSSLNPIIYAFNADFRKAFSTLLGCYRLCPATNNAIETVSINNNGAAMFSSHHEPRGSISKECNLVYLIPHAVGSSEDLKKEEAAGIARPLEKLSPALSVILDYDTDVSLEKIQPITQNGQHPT
TRHR enhancer: TRH receptor (human) allosteric enhancement. P34981. TRHR cells, fluo-8 calcium fluorescence, EC20 TRH enhancement. enhancement, % at 2 µM. 360,000 compounds, 0.66% hits; in the data active means enhancement above about 30%
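TRHR-expressing cells loaded with fluo-8 calcium dye were read kinetically (ex 480/em 530) during compound addition, then stimulated with an EC20 of TRH (10 nM final). Enhancement of the Gq-mediated intracellular calcium response was scored.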
D1 antagonist: human D1 dopamine receptor antagonism | P21728 | HEK293 TREx D1 cells, calcium flux, dopamine EC80; stronger effect = lower value | activity change, negative = inhibition, % at 10 µM | 360,000 compounds, 3.2% hits; in the data active means activity change below about -30%
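Antagonism measured as reduced calcium response to an EC80 dopamine addition following 180 s compound pre-read; cells were inducible HEK293 Trex D1 plated overnight at 30 C, read kinetically at 1 cycle/sec.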
D1 ag: activates the human D1 dopamine receptor. HEK293 T-REx D1 cells, calcium flux, agonist mode. P21728. activation, % at 2 µM. 360,000 compounds, 1% hits
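Tetracycline-induced HEK293 TREx D1 cells, force-coupled to calcium signalling, were dye-loaded with a no-wash calcium kit. Compound was pin-added after a 10 s baseline. Fluorescence was read kinetically at 1 cycle/s for 180 s, with calcium rises flagged as agonism.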
TRHR agonist: activates the human TRH receptor; P34981; TRHR cells, calcium flux fluo-8, FDSS agonist mode; activation, % at 2 µM; 360,000 compounds, 0.18% hits
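In this calcium-flux screen, cells bearing human TRHR are dye-loaded with fluo-8, baselined for 10 cycles, then exposed to library compounds; positive kinetic calcium responses during the agonist phase mark hits, with TRH as control.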
Epigenetic derep: regulators of epigenetic silencing causing reporter derepression in mouse cells; murine LDR cells, GFP reporter derepression, 30 h; Potency, µM (series often up to 53.9 µM), actives largely listed as activators; 280,000 compounds, 0.2% hits; active means well fitted activation curve with a large enough effect; further: nearly all actives have a fitted effect of over 60% in size
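Murine LDR cells carrying a silenced, genomically integrated CMV-driven GFP reporter were exposed to compound for 30 hours at 37 C. After PBS washes, GFP-positive cells (20–120 um objects) were counted by laser-scanning microplate cytometry.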
Of the large screens only hits and unclear results are named; the others gave an inactive call. Unless noted, no stated cut-off is given here; in the data, active means activation above about 30%; inactive means the rest.

Cc1ccc2c(c1)C(=O)OC(C(=O)Nc1ccc(C(=O)O)cc1)C2 (centres undefined)	none
CC(=NCCc1c(C)[nH]c2ccc(OCc3ccccc3)cc12)C1=C(O)CC(c2ccccc2)CC1=O (centres undefined)	D1 antagonist -31
CCC1CCCCN1C(=O)c1cc2c(=O)n3cccc(C)c3nc2s1 (centres undefined)	TRHR enhancer 39 (no result: Epigenetic derep)
COc1ccc(NC(=O)C(Cc2ccccc2)NS(=O)(=O)c2ccc3c(c2)CCN3C(C)=O)cc1 (centres undefined)	none
Cc1ccc(-c2nnc(Nc3ccc(O)cc3)c3ccccc23)cc1S(=O)(=O)NC(C)(C)CO	D1 antagonist -44
Cc1cccn2c(=O)c(C(=O)NCCc3ccccc3)cnc12	none
COc1cccc(N/C(SCc2ccccc2F)=C(/C#N)C(=O)NCc2cccs2)c1	D1 antagonist -40, D1 ag 34
COc1cc2cc(C(=O)O)n(C)c2c(OC)c1OC	D1 antagonist -37
CC(C)[C@@H](CC(=O)N[C@@H]1CCNC[C@H]1C(=O)N[C@H](CC(=O)N[C@@H](CCC(=O)O)CC(=O)O)Cc1ccccc1)NC(=O)C[C@H](Cc1c[nH]c2ccccc12)NC(=O)[C@@H]1CNCC[C@H]1N	none (no result: D1 potentiator, TRHR enhancer, D1 antagonist, D1 ag, TRHR agonist)
CN(CC(=O)Nc1ccc(F)cc1F)S(=O)(=O)c1cccc2nsnc12	none
COCCCNCCOc1ccc(C(C)(C)c2ccccc2)cc1	none
COc1cc(NC(=O)C(Cc2ccccc2)NS(=O)(=O)c2cccc3nsnc23)cc(OC)c1 (centres undefined)	none
Cc1ccccc1OCC(=O)OCC(=O)Nc1cc(S(=O)(=O)N2CCCCC2)ccc1Cl	D1 antagonist -96 (no result: Epigenetic derep)
O=C(CCCCCl)Nc1c2c(nc3ccccc13)CCC2	none (no result: Epigenetic derep)
Cc1cccc(NCc2cccc3ccccc23)n1	D1 antagonist -91 (no result: Epigenetic derep)
Cc1ccc(S(=O)(=O)Nc2ccc3c(c2)nc(CN2CCCC2)n3C)cc1	D1 ag 49
Cc1ccc(NC(=O)CN2CCOCC2)cc1	none (no result: Epigenetic derep)
Cc1cccc(NC(=S)N2CCN(c3cc(C)ccc3C)CC2)c1	D1 antagonist -34.8
CN(C)c1ccc(CNc2nc(-c3ccco3)nn2S(C)(=O)=O)cc1	none
N=C(N)c1ccc(N2CCN(C3CCN(CC(=O)O)CC3)CC2)cc1	none (no result: D1 potentiator, TRHR enhancer, D1 antagonist, D1 ag, TRHR agonist)
CN1CCC(Oc2ccccc2Sc2ccccc2)CC1	D1 antagonist -63
CCOC(=O)c1c(N)n(-c2ccccc2CC)c2nc3ccccc3nc12	none
OC1(c2ccc(OC(F)F)cc2)CSC(=Nc2cccnc2)N1C1CC1 (centres undefined)	D1 antagonist -30
C/C(=N\NC(=O)Cc1ccc(Cl)cc1)c1ccc(F)cc1	none (no result: Epigenetic derep)
CN(C)c1ccc(/C=c2\sc3nc(-c4ccccc4)nn3c2=O)cc1	D1 antagonist -57
O=C(Nc1ccc(F)cc1)c1cc(S(=O)(=O)N2CCOCC2)cs1	D1 antagonist -60.7 (no result: Epigenetic derep)
COc1cccc(NC(=S)NCCC(c2ccccc2)c2ccccc2)c1	D1 antagonist -50
Cn1c(=O)c(=O)n(C)c2cc(S(=O)(=O)Nc3ccc(Cl)c(C(F)(F)F)c3)ccc21	none
CC1=CC(C)(C)N2C(=O)C(=Nc3ccc(O)cc3)c3cccc1c32	D1 antagonist -36, Epigenetic derep inconclusive
CCCCC(CC)CNC(=O)CCS(=O)(=O)c1cccc2nonc12 (centres undefined)	D1 antagonist -56.3
CC(C)Cn1c(/C=C/c2ccccc2)nc2ccccc21	none
Cc1sc2ncnc(NCC(c3ccco3)N(C)C)c2c1C (centres undefined)	D1 antagonist -35
O=C1N=C(N2CCOCC2)S/C1=C/c1ccc(-c2ccc(F)cc2)o1	none
COc1cc(OC)c(NS(=O)(=O)c2c(C(=O)N3CCC(C)CC3)c(C)n(C)c2C)cc1Cl	none
COc1ccc(NC(=O)c2sc3nc(-c4cccnc4)ccc3c2N)cc1OC	Epigenetic derep 7.08µM
COc1ccc2[nH]cc(CCNC(=O)CCC3CCCCC3)c2c1	D1 antagonist -43 (no result: Epigenetic derep)
CCC1(c2ccc(F)cc2)NC(=O)N(CC(=O)N2c3ccccc3NC(=O)CC2C)C1=O (centres undefined)	none (no result: Epigenetic derep)
N#C/C(=N\Nc1ccccc1)C(N)=S	none
CCN1C/C(=C/c2cccs2)c2nc3ccccc3c(C(=O)O)c2C1	none
Clc1cccc(-n2ncc3c(NCCCn4ccnc4)ncnc32)c1	D1 antagonist -40.5
COC(=O)C1=C(C)N(C)C(C)=C(C(=O)OC)C1c1ccc(C(=O)OC)cc1	none
CCc1ccc(CN2CCC(C(=O)Nc3ccc(Oc4ccccc4)nc3)CC2)o1	D1 ag 37 (no result: Epigenetic derep)
N=c1n(CC(=O)c2ccc([N+](=O)[O-])cc2)c2ccccc2n1Cc1ccccc1	Epigenetic derep 22µM
O=C(NCCCn1ccnc1)c1cccc(S(=O)(=O)Nc2ccc(F)cc2)c1	none (no result: Epigenetic derep)
CC1CCN(C(=O)CN2c3ccc(Br)cc3-c3ccccc3S2(=O)=O)CC1	none
CC(=O)Nc1ccc(SC[C@H](Cc2ccccc2)N2CCN(CCc3ccccc3)CCC2=O)cc1	D1 antagonist -33
COC(=O)COc1ccc(S(=O)(=O)NCC2CCCO2)cc1Cl (centres undefined)	none
Cc1ccc(OCC(=O)NNC(=O)Cn2c(=O)cnc3ccccc32)cc1	none (no result: Epigenetic derep)
Cn1c(SCC(=O)c2ccccc2)nc2cccnc21	none
CCOC(=O)c1cc(-c2ccccc2)sc1NC(=O)CC(C)C	D1 antagonist -31
Cc1nc2c3cccnc3nn2c(C)c1CCC(=O)NCc1ccccc1	none
Cn1c(NC(=O)c2cc(-c3ccc4c(c3)OCO4)nc3ccccc23)cc(=O)n(C)c1=O	D1 antagonist -30.5
CC(=O)c1ccc(C(=O)N2CCc3c([nH]c4ccccc34)C2c2ccccn2)s1 (centres undefined)	D1 antagonist -31
COc1ccc(Cc2nc3c4cnn(-c5cccc(F)c5)c4ncn3n2)cc1	none
CCN(CC)c1cc2c(cc1F)c(=O)c(S(=O)(=O)c1ccccc1)cn2Cc1ccccc1	none
O=C(NCc1nnc(-c2cc3ccccc3[nH]2)s1)c1ccccc1	none (no result: Epigenetic derep)
O=C(COc1cccc(Cl)c1)NCC(c1cccs1)N1CCOCC1 (centres undefined)	D1 antagonist -35 (no result: Epigenetic derep)
Cc1nn(-c2ccccc2)c(-n2cccc2)c1C(=O)NCCc1ccc(Cl)cc1	D1 ag 67.6
Cc1ccc(C)n1-c1ccc(C(=O)NCc2ccncc2)cc1	TRHR enhancer 31
